VP16 counter – VP16 counterscreen qHTS for inhibitors of ROR gamma transcriptional activity; Drosophila S2 Gal4-VP16 UAS-luciferase, luminescence, 20 h; Potency, µM (highest dose often 53.6 µM), for inactives: top-dose activity, negative = inhibition, usual class: inhibitors; 310,000 compounds, 3.5% hits;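 also: Gal4-VP16 expression switched on by copper sulfate through the metallothionein promoter; nearly all actives have a fitted effect of over 50% in size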
RORgamma inh – qHTS for inhibitors of ROR gamma transcriptional activity | Nuclear receptor ROR-gamma (Mus musculus), P51450 | Drosophila S2 Gal4-RORgamma UAS-luciferase reporter, 20 h | Potency, µM (titrated, usually from 53.6 µM), for the others: at the top dose activity change, negative = inhibition, actives largely listed as inhibitors | 310,000 compounds, 5.4% hits; also: nearly all actives have a fitted effect of over 60% in size
Target sequence (P51450 whole entry, looked up, the tested form may be a part): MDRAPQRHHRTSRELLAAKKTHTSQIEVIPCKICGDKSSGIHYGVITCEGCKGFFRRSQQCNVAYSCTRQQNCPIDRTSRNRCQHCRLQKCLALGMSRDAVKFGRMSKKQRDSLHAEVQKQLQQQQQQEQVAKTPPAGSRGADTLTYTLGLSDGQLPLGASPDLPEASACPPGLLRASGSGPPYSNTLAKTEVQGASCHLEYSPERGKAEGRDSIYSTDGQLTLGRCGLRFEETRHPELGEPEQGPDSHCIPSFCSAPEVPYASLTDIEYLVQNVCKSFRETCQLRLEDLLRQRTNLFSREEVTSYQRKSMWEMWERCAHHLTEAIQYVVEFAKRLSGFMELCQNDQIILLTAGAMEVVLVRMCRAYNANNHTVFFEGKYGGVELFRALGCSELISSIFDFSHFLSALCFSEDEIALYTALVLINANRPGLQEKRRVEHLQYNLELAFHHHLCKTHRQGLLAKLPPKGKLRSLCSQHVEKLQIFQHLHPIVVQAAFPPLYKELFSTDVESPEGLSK
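Luminescence from a UAS-regulated Photinus luciferase reporter in stably transfected Drosophila Schneider cells is measured; decreased signal marks ROR gamma inhibition. Fusion expression is induced by 700 uM copper sulfate for 20 hr.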
Luc counter – Counterscreen for Luciferase (Kinase-Glo TM) Inhibition. Kinase-Glo luciferase, ATP luminescence, 8 min. Potency, µM (titrated, usually from 38.3 µM), inactives show at the top dose activity change, negative = inhibition, usual class: inhibitors. 200,000 compounds, 0.28% hits. AID 1379, 2008; also: nearly all actives have a fitted effect of over 60% in size
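Inhibition of Kinase-Glo luciferase light generation was assessed at 10 uM ATP in pH 7.2 imidazole buffer, with luminescence measured after eight minutes at ambient temperature.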
Starred values were filed as active, the others as inactive; u = inconclusive; x = no result shown; [ ] = dose if it differs, or a comment. Most compounds without a hit are left out; they make up all but 6.2% or so of the library. Calls follow the shape of the dose curve; as a rule, active = well fitted curve in the direction sought with a large enough effect; inconclusive = small, poorly fitted or top-dose-only effect, or another doubt; inactive = no such curve, though single readings can be large; an effect the other way counts as inactive or inconclusive. % is scaled to controls: 0 for no effect and ±100 for the full control effect; potency is read from the fitted curve at half-maximal effect.

SMILES	VP16 counter	RORgamma inh	Luc counter
Clc1cccc(-c2nc3nc4ccccc4nc3n2Cc2ccccc2)c1	-15%	-8%	1%
COc1ccc(Nc2nc(N)nc(CSC(=S)N3CCCCC3)n2)cc1	u	u	0%
Cc1ccccc1C(=O)Nc1nc(-c2cccnc2)cs1	2%	1%	x
OCc1ccccc1OCCOc1ccc(Cl)c2cccnc12	12%	u	0%
Cc1ccccc1CS(=O)(=O)CCC(=O)NCc1ccc(F)cc1Cl	0%	12%	x
CC(=O)c1ccccc1OCC(O)Cn1ccnc1 (stereo not given)	-4%	-2%	x
COc1cc(OC)c2c(C)cc(=O)oc2c1C(CCN1CCCC(C)C1)c1ccc(N(C)C)cc1 (stereo not given)	4%	-27%	x
COc1cccc(N=Nc2ccc(O)c3ncccc23)c1	-94%	0.32µM*	x
CC1(C)Cc2nc3sc4c(SCC(=O)O)ncnc4c3cc2CO1	14µM*	8.9µM*	x
Cc1ccnc(N2C(=O)c3cccc4c([N+](=O)[O-])ccc(c34)C2=O)c1	0%[0.365 µM]	6.3µM*	2%
COc1ccccc1-n1c(-c2cccnc2)n[nH]c1=S	x	10%[0.365 µM]	-1%
COC(=O)CC1C(=O)NCCN1C(=S)NC(=O)CCc1ccccc1 (stereo not given)	-19%	-11%	3%
N#C/C(=C\c1c(N(Cc2ccccc2)Cc2ccccc2)nc2ccccn2c1=O)C(N)=O	7.1µM*	u	0%
Cc1onc(-c2ccccc2)c1C(=O)NNC(=S)NC(=O)c1ccc2c(c1)OCO2	-15%	2.5µM*	x
COc1ccc(-n2c(=O)c3c4c(sc3n(CC(=O)Nc3cc(C)[nH]n3)c2=O)CCC4)c(OC)c1	-3%	20%	1%
Cc1ccsc1C(=O)NNC(=O)C1CCCCC1C(=O)O (stereo not given)	u	-1%	-2%
CCOC(=O)N1CCC(NC(=O)CSCc2nc(-c3ccc(OCC)cc3)oc2C)CC1	-4%	4%	x
CCC(CC)c1nnc(NC(=O)c2c(C)nn(Cc3ccccc3Cl)c2C)s1	u	11µM*	-1%
Cn1cccc1/C=N/NC(=O)C(O)c1ccccc1 (stereo not given)	-13%	3%	x
CC(=O)Nc1cc(-c2nc3ccccc3o2)ccc1Cl	16%	u	x
Cc1cc(C(F)(F)F)c2c(N)c(C(=O)NC3CC3)sc2n1	1%	u	x
Cc1ccc(Cl)cc1Nc1nc(-c2sc(NC(=O)c3cccc(Cl)c3)nc2C)cs1	-10%	u	-1%
COc1ccc(C(=O)Nc2ccc(S(=O)(=O)Nc3nccc(C)n3)cc2)cc1[N+](=O)[O-]	1%	19%[1.91 µM]	x
Cc1csc(NC(=O)c2ccc(Cl)cc2[N+](=O)[O-])n1	-2%	u	-4%
O=C1CC(NCCc2ccccc2)C(=O)N1CCc1ccccc1 (stereo not given)	23%	4%	x
SMILES	VP16 counter	RORgamma inh	Luc counter
CC1(C)NC(=O)N(c2ccccc2Cl)C1(C)NO (stereo not given)	18%	u	1%
O=C(NC(=S)NCCC1=CCCCC1)c1ccco1	u	4.5µM*	2%
Cc1cccc2sc(NC(=O)CN3C(=O)C4CC=CCC4C3=O)nc12 (stereo not given)	-13%	33%	10%
CC1(C)CC(=O)C/C(=N\NC(=S)NCc2ccccc2)C1	u	14µM*	4%
COC(=O)N1C2(C=CC1(C)C(=O)NCc1ccc(N(C)C)cc1)CCCCC2 (stereo not given)	-3%	-4%	-4%
Fc1ccc(-c2csc(=S)[nH]2)cc1	2%	-43%	2%
CC1CCC2=NN(C(=O)c3ccco3)C(O)(C(F)(F)F)C2C1 (stereo not given)	-18%	42%	3%
S=C(NCc1ccco1)N1CCN(C/C=C/c2ccccc2)CC1	0%	13%	-2%
O=C(NC(NC(=S)Nc1ccc(F)c([N+](=O)[O-])c1)C(Cl)(Cl)Cl)C(c1ccccc1)c1ccccc1 (stereo not given)	5µM*	4µM*	x
Cc1nc2c(C(=O)NCCC3=CCCCC3)c[nH]n2c(=O)c1Cl	3%	-3%	-1%
COc1cccc(C(=O)N/N=C(/c2ccccc2)c2ccccn2)c1	0.14µM*	0.1µM*	-6%
O=C(/C=C\Nc1cccc(F)c1)c1cccs1	-13%	-40%	-23%
CC(=O)Nc1cccc(/C(C)=N/NC(=O)c2ccc(CN3CCOCC3)cc2)c1	-10%	-23%	-3%
Oc1ccc(Br)cc1-c1nc2cnccn2c1NC1CCCCC1	u	13µM*	-3%

Compound activity from PubChem.
